Hits are enriched below; roughly 3.5% of the tested compounds scored in any of these assays.
TEAD-YAP inh: TEAD-YAP interaction inhibition, primary screen, TEAD-YAP interaction inhibitor project, luminescence, HEK-TIYL cells; TEAD-Gal4/YAP UAS-luciferase luminescence; inhibition, % at 9.12 µM; 640,000 compounds, 1.4% hits; in the data active = inhibition above about 32%;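 note: 0% = median of test compound wells and 100% = reference inhibitor wells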
FBW7 activator: FBW7 E3 ligase activators, primary screen, biochemical, AlphaScreen, human; F-box/WD repeat-containing protein 7 (Homo sapiens), Q969H0; 650,000 compounds, 0.13% hits; normalized activity (activation), % at 26.1 µM; AlphaScreen FBW7–phospho-cyclin E peptide binding, activator screen; in the data active = normalized activity above about 1.9%;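 note: purified mutant Fbw7 with reduced substrate affinity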
MITF inh: MITF inhibitors, primary screen, biochemical, AlphaScreen, human | 650,000 compounds, 0.91% hits | AlphaScreen MITF homodimerization, bead proximity signal | inhibition, % at 2.6 µM | Microphthalmia-associated transcription factor (Homo sapiens), O75030; in the data active = inhibition above about 50%;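 note: 0% = vehicle wells with protein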
GPR151 activ: activators of human GPR151, primary screen, cell-based, PathHunter beta-arrestin, luminescence. G-protein coupled receptor 151 (Homo sapiens), Q8TDV0. PathHunter beta-arrestin GPR151 cells. activation, % at 11.2 µM. 650,000 compounds, 1% hits. AID 1508602, 2020; in the data active = activation above about 4.9%;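 note: 0% = median of compound wells and 100% = cells with positive control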
Target sequence (Q8TDV0 whole entry, looked up): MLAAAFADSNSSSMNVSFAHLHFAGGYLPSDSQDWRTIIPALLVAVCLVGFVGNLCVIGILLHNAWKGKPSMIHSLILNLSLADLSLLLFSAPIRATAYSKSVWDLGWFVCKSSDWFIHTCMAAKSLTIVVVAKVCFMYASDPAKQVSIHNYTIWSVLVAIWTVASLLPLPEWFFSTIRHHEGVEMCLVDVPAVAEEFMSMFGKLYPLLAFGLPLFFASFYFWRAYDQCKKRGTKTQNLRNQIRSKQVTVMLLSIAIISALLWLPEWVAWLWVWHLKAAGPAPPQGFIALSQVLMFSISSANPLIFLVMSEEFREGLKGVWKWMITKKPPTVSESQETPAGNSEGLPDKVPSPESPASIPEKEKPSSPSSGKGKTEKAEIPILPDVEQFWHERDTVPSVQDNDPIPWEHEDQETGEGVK
GPR151 confirm: GPR151 activators, triplicate retest, confirmation, cell-based, PathHunter beta-arrestin, luminescence | 6,700 tested, under 10 active | shares compounds with GPR151 activ | activation, % at 11.2 µM | GPR151 PathHunter beta-arrestin cells, 90 min; % of EA-reagent control over plate median;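 active = mean percent activation across replicates above the confirmation screen cutoff of 4.91%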
GPR119 ag: GPR119 activators in beta-arrestin cells, counter-screen for GPR151 activator project, cell-based, PathHunter beta-arrestin, luminescence, triplicate. shares compounds with GPR151 activ. 90 min; 0 = compound-well median, 100 = enzyme-acceptor control. activation, % at 11.2 µM. 6,700 compounds, 0.3% hits. AID 1508611, 2020;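 active = mean percent activation in the counterscreen above 29.09%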;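 note: counterscreen on off-target GPR119 to flag nonselective hits from the GPR151 activator screen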
Active calls of the source: *.

How did CS(=O)(=O)N(CC(=O)N1CCN(c2cccc(Cl)c2)CC1)c1cccc(Cl)c1 do in these assays?
TEAD-YAP inh: -8; FBW7 activator: 0; MITF inh: -6; GPR151 activ: -1

Results for O=C(NC1(C(=O)Nc2ccc(Br)cc2)CCCCC1)c1cccc(O)c1 ?
TEAD-YAP inh: 9; FBW7 activator: 0; MITF inh: 4; GPR151 activ: 5.5*; GPR151 confirm: 0; GPR119 ag: -5

Results for COc1cccc(CN2CCN(S(=O)(=O)c3ccc(F)cc3)CC2)c1 ?
TEAD-YAP inh: 6; FBW7 activator: 0; MITF inh: 12; GPR151 activ: 0

What do the screens show for `CN(C)c1nc2n(c(=O)n1)CCN2`?
TEAD-YAP inh: -3; FBW7 activator: 0; MITF inh: 6; GPR151 activ: 0

Results for O=C1c2cccc3c([N+](=O)[O-])ccc(c23)C(=O)N1CCc1ccccc1 ?
TEAD-YAP inh: 4; FBW7 activator: 0; MITF inh: 14; GPR151 activ: 6.9*; GPR151 confirm: 0; GPR119 ag: 1

Results for CC(C)c1nnc2n1CCN(Cc1ccc3c(c1)OCO3)CC2 ?
TEAD-YAP inh: 0; FBW7 activator: 0; MITF inh: -3; GPR151 activ: 1

What do the screens show for `Cc1ccc(S(=O)(=O)Nc2ccc(NC(=O)/C=C/c3ccc4c(c3)OCO4)cc2)cc1`?
TEAD-YAP inh: 7; FBW7 activator: 0; MITF inh: 17; GPR151 activ: 7.6*; GPR151 confirm: 1; GPR119 ag: -8

What do the screens show for `O=C(Nc1cccc(C(F)(F)F)c1)c1nn2c(C(F)(F)F)cc(-c3ccc(Br)o3)nc2c1Br`?
TEAD-YAP inh: 9; FBW7 activator: 0; MITF inh: 3; GPR151 activ: 17*; GPR151 confirm: 0; GPR119 ag: 0

How did O=C(NCc1nc(-c2ccncc2)n[nH]1)c1ccc(Oc2ccccc2)cc1 do in these assays?
TEAD-YAP inh: 19; FBW7 activator: 0; MITF inh: 6; GPR151 activ: 2

Results for Cn1nc(CC(=O)Nc2cccc(O)c2)c2ccccc2c1=O ?
TEAD-YAP inh: 5; FBW7 activator: 0; MITF inh: -7; GPR151 activ: 1

How did COc1ccc(CC(=O)N2N=C(c3cccnc3)CC2(O)C(F)(F)F)cc1 (configuration not stated) do in these assays?
TEAD-YAP inh: 25; FBW7 activator: 1; MITF inh: 2; GPR151 activ: 4.9*; GPR151 confirm: 1; GPR119 ag: 10

Results for Cn1c(=O)n(C)c2cc(S(=O)(=O)Nc3ccc4c(c3)C(=O)NC4=O)ccc21 ?
TEAD-YAP inh: -3; FBW7 activator: 0; MITF inh: -12; GPR151 activ: 0

Results for CCOC(=O)c1c(NC(C)=O)sc2c(Cl)c(CNCCCCO)ccc12 ?
TEAD-YAP inh: -8; FBW7 activator: 0; MITF inh: -10; GPR151 activ: 0

How did O=C(NCCCNc1ccc([N+](=O)[O-])cc1)c1ccc(F)cc1 do in these assays?
TEAD-YAP inh: 8; FBW7 activator: 0; MITF inh: -16; GPR151 activ: 5.7*; GPR151 confirm: -1; GPR119 ag: -5

Results for COc1ccc(-n2cc(-c3ccc(Cl)cc3)[n+]3c2SCCC3)cc1 ?
TEAD-YAP inh: 26; FBW7 activator: 0; MITF inh: -1; GPR151 activ: -1

How did COc1ccc(S(=O)(=O)N(CC(=O)O)c2ccc(Cl)cc2)cc1 do in these assays?
TEAD-YAP inh: 3; FBW7 activator: 0; MITF inh: 7; GPR151 activ: 5.6*; GPR151 confirm: -1; GPR119 ag: -15

Results for O=C1CSC(=S)N1c1ccc(F)cc1 ?
TEAD-YAP inh: 0; FBW7 activator: 0; MITF inh: 8; GPR151 activ: -1

Screening data from PubChem.
